# Compound activity: PubChem BioAssay, National Center for Advancing Translational Sciences (NCATS)
# IL1B secr inh = inhibitors of inflammasome signaling (IL-1 beta secretion); 360,000 compounds, 4.7% hits; activity change, % at 57.5 µM; THP-1 LPS/ATP IL-1B secretion, AlphaLISA, 16 h; hits give low values; in the data active means activity change below about -50%; inconclusive means mostly about -30% to -49%
#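 THP-1 cells pretreated 1 hr with compounds (up to 57.5 uM final), then stimulated with LPS (250 ng/mL final) plus ATP (1.25 mM final); secreted IL-1B measured by AlphaLISA after 16 hr, decreased signal indicating inhibition.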
# LDHA block = LDHA (human) enzyme inhibition; P00338; purified LDHA, NADH/diaphorase-resazurin fluorescence; hits give low values; activity change, % (values are at about 110 or 230 µM); 480,000 compounds, 0.15% hits; AID 1347041; in the data active means activity change below about -30%; inconclusive means mostly about -25% to -30%;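 further: plate controls were DMSO wells for no effect and wells without enzyme for full effect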
#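 Remaining NADH was detected by diaphorase (0.133 mg/mL) converting 37 µM resazurin to fluorescent resorufin, read at 0 and 20 minutes. The preceding 5-minute room-temperature reaction used 2 nM LDHA, 0.2 mM sodium pyruvate and 0.06 mM NADH at pH 7.4.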
# DT40 TDP1 CPT = growth inhibition of DT40 Tdp1-/-;hTDP1 cells with camptothecin (screen for TDP1 inhibitors); Potency, µM (top dose mostly 46.2 µM), without a hit: at the top dose activity change, negative = growth inhibition, most hits filed as inhibitors; AID 686979; 420,000 compounds, 12% hits; chicken DT40 Tdp1-/-;hTDP1 cells + 20 nM CPT, ATP luminescence, 48 h; further: potency means the concentration at half of the fitted maximal effect; nearly all actives have a fitted effect of over 55% in size
#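 Cell growth measured by CellTiter-Glo luminescence after a minimum 48 h, 37 C compound exposure with 20 nM CPT in Tdp1-knockout DT40 cells stably expressing hTDP1, seeded 400/well; qHTS titration format.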
# VP16 counter = counter-screen for ROR gamma inhibitors: Gal4-VP16 reporter; Drosophila S2 Gal4-VP16 UAS-luciferase, luminescence, 20 h; Potency, µM (doses to about 53.6 µM), for the others: at the top dose activity, negative = inhibition, usual class: inhibitors; 310,000 compounds, 3.5% hits; AID 2546;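 further: Gal4-VP16 expression switched on by copper sulfate through the metallothionein promoter; potency means the concentration at half of the fitted maximal effect; nearly all actives have a fitted effect of over 50% in size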
# TDP1 cell noCPT = qHTS for Inhibitors of human tyrosyl-DNA phosphodiesterase 1 (TDP1): qHTS in cells in absence of CPT. DT40 Tdp1-/- hTDP1 cells, no CPT, ATP luminescence, 48 h. Potency, µM (top dose mostly 46.2 µM), inactives show at the top dose activity change, negative = growth inhibition, usual class: inhibitors. 420,000 compounds, 15% hits. AID 686978, 2013; further: potency means the concentration at half of the fitted maximal effect; nearly all actives have a fitted effect of over 55% in size
#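 A cellular qHTS used chicken DT40 cells lacking endogenous Tdp1 but carrying stably transfected human TDP1. Compounds were applied without camptothecin, and cell growth kinetics were judged by ATP-dependent luminescence after ≥48 hr.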
# RORg inh = blocks mouse ROR gamma transcriptional activity. Potency, µM (top dose mostly 53.6 µM), for the others: top-dose activity change, negative = inhibition, most hits filed as inhibitors. Drosophila S2 Gal4-RORgamma UAS-luciferase reporter, 20 h. 310,000 compounds, 5.4% hits. P51450; further: potency means the concentration at half of the fitted maximal effect; nearly all actives have a fitted effect of over 60% in size
# Target sequence (P51450 whole entry, looked up, the tested form may be a part): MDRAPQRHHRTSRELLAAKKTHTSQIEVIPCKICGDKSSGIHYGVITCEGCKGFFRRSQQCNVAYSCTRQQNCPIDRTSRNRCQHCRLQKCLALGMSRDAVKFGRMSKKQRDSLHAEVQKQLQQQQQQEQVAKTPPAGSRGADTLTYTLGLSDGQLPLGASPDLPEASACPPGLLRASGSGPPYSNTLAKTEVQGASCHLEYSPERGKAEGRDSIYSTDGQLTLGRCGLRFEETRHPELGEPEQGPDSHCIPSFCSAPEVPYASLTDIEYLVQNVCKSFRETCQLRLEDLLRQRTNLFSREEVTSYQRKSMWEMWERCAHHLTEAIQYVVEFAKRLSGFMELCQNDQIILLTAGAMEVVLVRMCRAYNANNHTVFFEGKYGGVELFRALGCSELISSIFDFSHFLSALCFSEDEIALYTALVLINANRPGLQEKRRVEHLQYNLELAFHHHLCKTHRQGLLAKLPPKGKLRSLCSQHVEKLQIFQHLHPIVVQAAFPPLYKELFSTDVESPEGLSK
#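 Luciferase reporter read in Schneider cells carrying Gal4-RORγ (mouse) and UAS-Photinus luciferase; cells given compound 1 h before 700 uM copper sulfate induction, then incubated 20 h at ambient temperature.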
# * marks the source's active call; other numbers are inactive results; ? = inconclusive; / = no result shown; [ ] = dose if it differs, or a comment. Compounds with a hit are over-represented: about 18% of the library has one in this group of screens. Unless noted, the call rests on the fitted dose curve; in most records, active means well fitted curve in the direction sought with a large enough effect; inconclusive means small, poorly fitted or top-dose-only effect, or another doubt; inactive means no such curve, though single readings can be large; an effect the other way counts as inactive or inconclusive. Unless noted, on the % scale 0 is the no-effect control and ±100 the full control effect.
SMILES,IL1B secr inh,LDHA block,DT40 TDP1 CPT,VP16 counter,TDP1 cell noCPT,RORg inh
COc1ccc(C2C=C(c3ccccc3)Nc3nc(NC(C)=O)nn32)cc1 (stereo unspecified),/,12.6,-26.8%,0.4%,?,-25.7%
Nc1nonc1-n1nnc(C(=O)N/N=C/c2cc(Br)ccc2O)c1CNc1ccccc1,69.0,-5.5,8.2µM*,7.08µM*,8.2µM*,5.01µM*
N#CCCn1cc(C(=O)Nc2ccc([N+](=O)[O-])cc2)c(-c2cc3ccccc3o2)n1,-14.7,-10.5,-26.5%,-12.6%,-2.5%,?
c1ccc(CN2CCC(CNc3ncnc4ccccc34)C2)cc1 (stereo unspecified),-11.3,-5.6,20.6µM*,/,10.3µM*,/
COc1ccc2c(c1OC)C(=O)OC2Nc1nc(-c2ccc([N+](=O)[O-])cc2)cs1 (stereo unspecified),-7.9,1.8,4.4%,?,?,-0.2%
O=S(=O)(c1ccc(-c2csc(-c3cccc(Cl)c3)n2)cc1)N1CCOCC1,/,-6.6,/,/,/,/
COc1ccc(C(=O)CCC(=O)OCC(=O)c2ccc3c(c2)OCCO3)cc1,/,4.9,/,/,/,/
O=CNNC(=S)Nc1ccccc1C(F)(F)F,/,1.6,/,/,/,/
O=C(CC1C=CCC1)N(Cc1ccco1)C1CC1 (stereo unspecified),/,-3.5,/,/,/,/
CCCCOC(=O)c1[nH]c2c(c1C)C(=O)CC(c1cc(OC)c(OC)c(OC)c1)C2 (stereo unspecified),4.2,-2.1,6.51µM*,?,5.17µM*,?
CC(=O)N1CCN(CC(=O)Nc2sc3c(c2C(N)=O)CCCC3)CC1,/,-0.4,/,/,/,/
CC1CCC(C(=O)c2c(O)c3ccccc3oc2=O)CC1 (stereo unspecified),-94.4*,4.5,18.4µM*,-7.3%,18.4µM*,-10.4%
COc1ccccc1OCC(=O)Nc1ccc2oc(C)nc2c1,/,10.1,/,/,/,/
CCc1ccccc1NC1=NCC(=O)N1C1CCCC1,2.3,-1.4,23.1µM*,-2.2%,?,15.4%
Cn1cc(Br)c(C(=O)N/N=C/c2cc3ccccc3nc2Cl)n1,-24.2,-0.7,?,22.4%,20.6µM*,28.8%
COc1cc(NC(=O)C2(n3cnnn3)CCCCC2)cc(OC)c1,/,-0.4,/,/,/,/
CONC(=O)C(NC(=O)c1ccc(Cl)cc1Cl)C(C)C (stereo unspecified),/,3.6,/,/,/,/
COc1ccccc1C(=O)Nc1ccccc1OCc1cc(=O)n2c(C)csc2n1,/,-4.8,?,/,16.4µM*,/
Cc1ccc(O)c(NC(=O)c2cc(-c3ccc(F)cc3)on2)c1,?,1.8,-18.9%,-13.0%,-9.7%,4.6%
C/C(=N\NC(=O)c1cc(-c2cccnc2)nc2ccccc12)c1ccc(O)cc1O,49.3,-7.8,11.6µM*,0.562µM*,10.3µM*,0.631µM*
Cc1nc(Nc2cccc(F)c2)c2oc3ccccc3c2n1,-6.0,-2.1,?,20.0%,?,33.0%
Cc1ccc2c(CN3CCOCC3)cc(=O)oc2c1C,4.6,0.3,9.2%,2.8%,-2.9%,-8.1%
CCCCOCc1cc(CN2CCN(c3cccc(Cl)c3)CC2)c(O)c2ncccc12,/,5.3,16.4µM*,/,3.26µM*,/
CCc1n[nH]c(=S)n1/N=C/c1ccc(N(C)c2ccccc2)cc1,4.6,1.9,?,?,?,4.47µM*
COc1cccc(-c2cc(=O)[nH]c(Nc3nc(C)c4ccccc4n3)n2)c1,/,-1.0,/,/,/,/
SMILES,IL1B secr inh,LDHA block,DT40 TDP1 CPT,VP16 counter,TDP1 cell noCPT,RORg inh
COc1cc(/C=N/NC(=O)c2cc(-c3ccco3)nc3ccccc23)cc(OC)c1O,28.8,1.4,10.3µM*,-7.2%,?,4.9%
Cc1ccc2cc(C#N)c(NCc3ccco3)nc2c1,12.5,-1.2,23.1µM*,-26.8%,?,0.0%
Oc1ccccc1C=NNc1nc2ccccc2s1,?,-5.1,0.0651µM*,/,0.0517µM*,/
Cc1ccc(C(C)C)c(OCC(O)CNCc2ccccc2)c1 (stereo unspecified),/,12.5,/,/,/,/
CCN(C(=O)c1cc2c(=O)n(CC)c3ccccc3c2s1)c1cccc(C(F)(F)F)c1,/,4.1,9.2µM*,/,9.2µM*,/
COc1ccc(-c2csc(N(CCCN(C)C)C(=O)c3ccccc3F)n2)cc1,?,-0.4,9.2µM*,-12.5%,14.6µM*,-20.0%
COc1ccc(-c2csc(N(CCCN(C)C)C(=O)c3ccc(F)cc3)n2)cc1,-20.8,-1.0,-34.9%,0.3%,?,18.4%
Cc1cc(C(=O)N2CCCC(N3CCN(c4ccc(F)cc4)CC3)C2)c(C)o1 (stereo unspecified),-9.8,-2.8,23.1µM*,-5.5%,18.4µM*,9.6%
O=C(NCc1ccccc1)c1ccc(Oc2ccc(C(=O)NCc3ccccc3)cc2)cc1,7.2,-6.1,?,-4.8%,16.4µM*,-1.4%
COc1cc(-c2cc(C(=O)N3CCN(c4ccccn4)CC3)c3ccccc3n2)cc(OC)c1OC,?,-6.0,?,-7.0%,23.1µM*,-28.7%
